Results on 23 molecules are retold here after PubChem BioAssay (NCATS).

A short description of assay [1]: qHTS assay for small molecule agonists of the antioxidant response element (ARE) signaling pathway measured by Nrf2-dependant transcriptional activity (AID 720636; active means well fitted curve in the direction sought with a large enough effect in the repeat runs; an effect the other way counts as inactive or inconclusive;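 further: HepG2 cells with an ARE-driven luciferase reporter; % of control where 0% means no effect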). The essentials: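 Attachment 6 hr at 37 C, then compound versus DMSO vehicle for 16 hr in ARE-luc HepG2 cells (1% dialyzed FBS); luminescence recorded 30 min after ONE-Glo addition at room temperature.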

Assay [2] in a line: qHTS assay for small molecule agonists of the antioxidant response element (ARE) signaling pathway measured by Nrf2-dependant transcriptional activity - cell viability counter screen (AID 720653; active means well fitted curve in the direction sought with a large enough effect in the repeat runs; an effect the other way counts as inactive or inconclusive; further: on the % scale 0 is the no-effect control and ±100 the full control effect). The note with it: ARE-bla HepG2 viability, CellTiter-Glo ATP luminescence, 16 h; max response: stronger effect = lower value. In short, it runs like this: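 ARE-bla HepG2 cells treated with compounds for 16 h at 37C; this counter screen measures viability as intracellular ATP by CellTiter-Glo luminescence after 30 min at room temperature.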
A general note: qHTS replaces the single test concentration by a dilution series.

Assay [3] is described as follows: qHTS Assay for Identifying Gametocytocidal Compounds (AID 743244).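 Further: on the % scale 0 is the no-effect control and ±100 the full control effect; actives lower the fluorescent signal which means gametocytes are killed.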 The settings on record: P. falciparum 3D7 stage III-V gametocytes, alamarBlue, 72 h; max response: stronger effect = lower value. The essentials:
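Viability read-out was resazurin reduction (alamarBlue, 24 h) measured at Ex 525/Em 598 nm. Beforehand, late-stage (III-V) 3D7 P. falciparum gametocytes at 20,000 cells/well were incubated with compound 72 h at 37C under 5% CO2.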

A short description of assay [4]: qHTS assay for cell viability of HEK293 cells (AID 743288). Further: on the % scale 0 is the no-effect control and ±100 the full control effect; nearly all actives have a fitted effect of over 50% in size. The note with it: ATP luminescence (CellTiter-Glo), 18 h; max response: stronger effect = lower value. The essentials:
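HEK293 parental, 2,000 cells/well; ≥5 h pre-incubation 37 C; pintool compound addition; 18 h, 37 C; CellTiter-Glo 30 min RT; luminescence read.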

A short description of assay [5]: qHTS assay for cell viability of the p53RE-bla HCT-116 cell line (AID 743292). Further: on the % scale 0 is the no-effect control and ±100 the full control effect; nearly all actives have a fitted effect of over 55% in size. The essentials:
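Compound-exposed HCT-116 (p53RE-bla) cells, 4,000 per well, were kept 16 h at 37 C following a 5 h preincubation. Cell number was estimated from total ATP by CellTiter-Glo luminescence read after 30 min at room temperature.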

For assay [6] the following is noted: Ebola virus entry assay, ratio channel.
For assay [7] the following is noted: Ebola virus entry assay, green channel fluorescence.
Assay [8] in a line: qHTS assay for small molecule antagonists of the retinoid-related orphan receptor gamma (ROR-gamma) signaling pathway - cell viability counter screen (AID 720652; active means well fitted curve in the direction sought with a large enough effect in the repeat runs; an effect the other way counts as inactive or inconclusive;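 further: series mostly up to about 92 µM; compound exposure lasted 16 hr before ATP read; on the % scale 0 is the no-effect control and ±100 the full control effect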). In short, it runs like this: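 Cytotoxicity is quantified via intracellular ATP (CellTiter-Glo luminescence) in doxycycline-induced CHO ROR response element-luciferase reporter cells treated with compound for 16 hr at 37 C, 5% CO2.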

Several values for one entry are separate records, joined by “and”; a condition that tells them apart may be missing. Equal entries are not always repeated. A number with no mark means an inactive call. Records with an inconclusive call do not appear. For some of these results: Measured potencies and affinities stand elsewhere. Activity calls are given as the source filed them.

With `CCCCCCCCCC(CC)c1ccc(S(=O)(=O)O)cc1` (stereo not given), the Potency result in assay [1] and in assay [5] was “inactive” each time. The max response in assay [2] was -0.0281% and -4.65%; in assay [3], -5.24% and 45.2%; in assay [4], -11.2% and -4.04%. The AC50 – broadly, the midpoint of the concentration-response curve, whichever way the signal moves – in assay [6] was 31.6 µM (active). Also, the call in assay [7] was inactive.
In the case of `C=CC(=O)NCNC(=O)C=C`, the Potency result in assay [1], in assay [8] and in assay [5] was “inactive” in each case. In addition, the max response in assay [2] is 1.98% and -12.5%; in assay [3], 11%; in assay [4], 3.56% and -2.17%. The result in assay [6] and in assay [7] was inactive.
Turning to `O=[N+]([O-])/N=C1\NCCN1Cc1ccc(Cl)nc1`, the Potency result in assay [1] and in assay [5] was “inactive” in each case. In addition, the max response is 8.85% in assay [2]; 3.56% and 4.82% in assay [3]; -6.64% in assay [4]. The outcome in assay [6] and in assay [7] was inactive.
`S=c1[nH]c2ccccc2s1`: the outcome in assay [6] and in assay [7] was inactive.
For the molecule `Nc1ccc([N+](=O)[O-])cc1`, the Potency entry in assay [1], in assay [8] and in assay [5] was “inactive” each time. Also, the max response in assay [2] is -0.336%; in assay [3], -13.4%; in assay [4], -4.75%. Also, the outcome in assay [6] and in assay [7] was inactive.
For `Nc1ccc(Cl)cc1N`, the Potency entry in assay [8] and in assay [5] was “inactive” in each case. In addition, the max response was -19.8% in assay [2]; -15.5% in assay [3]; -8.79% and -16.5% in assay [4]. For the same molecule, the result in assay [6] and in assay [7] was inactive.
`C=CCC1=C(C)C(OC(=O)C2C(C=C(C)C)C2(C)C)CC1=O` (stereo not given): the Potency entry in assay [1] and in assay [5] was “inactive” in each case. Moreover, the max response is 6.17% and -10.4% in assay [2]; -9.3% in assay [3]; -9.9% and -17.4% in assay [4]. Moreover, the result in assay [6] and in assay [7] was inactive.
As to `CC1=C(C/C=C(\C)CCC[C@H](C)CCC[C@H](C)CCCC(C)C)C(=O)c2ccccc2C1=O`, the outcome in assay [6] and in assay [7] was inactive.
For `COc1nn(CSP(=S)(OC)OC)c(=O)s1`, the Potency result in assay [1] and in assay [5] was “inactive” in each case. The max response in assay [2] was -11.6%; in assay [3], 14.2%; in assay [4], -26%. Further, the outcome in assay [6] and in assay [7] was inactive.
Take `ClC1=C(Cl)[C@]2(Cl)[C@@H]3[C@@H]4C[C@@H]([C@H]5O[C@@H]45)[C@@H]3[C@@]1(Cl)C2(Cl)Cl`: the Potency result in assay [1] and in assay [5] was “inactive” in each case. For the same molecule, the max response in assay [2] is -16.9%; in assay [4] it was -27.3%. Besides, in assay [6], the AC50 was 5.62 µM (active). In addition, the outcome in assay [7] was inactive.
In the case of `CCO/N=C(\CC)C1=C(O)CC(c2c(C)cc(C)cc2C)CC1=O` (stereo not given), the Potency entry in assay [1] and in assay [5] was “inactive” throughout. The max response is 1.75% in assay [2], 13.9% in assay [3] and -20.6% in assay [4]. Moreover, the result in assay [6] and in assay [7] was inactive.
Consider `CC1(C)CC/C(=C/c2ccc(Cl)cc2)C1(O)Cn1cncn1` (stereo not given), for which the max response in assay [3] was -5.52%. The outcome in assay [6] and in assay [7] was inactive.
`c1ccc2occc2c1`: in assay [1], the Potency result was “inactive”. For the same molecule, the outcome in assay [6] and in assay [7] was inactive.
As for `O=S(=O)(c1ccc(Cl)cc1)c1ccc(Cl)cc1`, the Potency result in assay [1], in assay [8] and in assay [5] was “inactive” throughout. Moreover, the max response in assay [2] was -11% and -26.7% and -18.8%; in assay [3], -16%; in assay [4], -6.49% and -9.97% and -17.8%. Moreover, the result in assay [6] and in assay [7] was inactive.
Regarding `O=C(Nc1ccccc1-c1ccc(Cl)cc1)c1cccnc1Cl`, the Potency entry in assay [1] and in assay [5] was “inactive” each time. Besides, the max response in assay [2] was -1.23%; in assay [3], 10.9%; in assay [4] it was -25.4%. In addition, the AC50 in assay [6] is 22.4 µM (active). Moreover, in assay [7], the molecule was classed as inactive.
Regarding `Nc1ccc(N=Nc2ccccc2)cc1`, the max response is -5.85% in assay [2], 11.9% in assay [3] and -0.712% in assay [4]. Moreover, the Potency result in assay [5] is “inactive”. The outcome in assay [6] and in assay [7] was inactive.
In the case of `O=C(O)COc1nc(Cl)c(Cl)cc1Cl`, the Potency entry in assay [1] and in assay [5] was “inactive” throughout. Also, the max response in assay [2] is -15.1%; in assay [3] it was 14.5%; in assay [4], -10.3%. The result in assay [6] and in assay [7] was inactive.
Turning to `O=[N+]([O-])c1c(Cl)c(Cl)cc(Cl)c1Cl`, the Potency entry in assay [1], in assay [8] and in assay [5] was “inactive” throughout. The max response is 0.0593% in assay [2], -14.2% in assay [3] and -0.234% in assay [4]. Further, the outcome in assay [6] and in assay [7] was inactive.
Take `N=C1N=C(N)c2cc3ccccc3cc21`: the outcome in assay [6] and in assay [7] was inactive.
With `CCC(C)(Oc1ccc(C2(c3ccc(OC(C)(CC)C(=O)O)cc3)CCCCC2)cc1)C(=O)O` (stereo not given), the result in assay [6] and in assay [7] was inactive.
As for `CC(C)Oc1cccc(NC(=O)c2ccccc2C(F)(F)F)c1`, the Potency result in assay [1] and in assay [5] was “inactive” each time. For the same molecule, the max response in assay [2] is -3.23%; in assay [3], 15.7%; in assay [4], -13.1%. The outcome in assay [6] and in assay [7] was inactive.
For `c1cc2ccc3cccc4ccc(c1)c2c34`, the Potency entry in assay [1], in assay [8] and in assay [5] was “inactive” throughout. Besides, the max response was -6.01% and -15.3% in assay [2]; -10.7% and -22.9% in assay [4]. Moreover, the result in assay [6] and in assay [7] was inactive.
As for `CCCCC(CC)COC(=O)c1ccccc1C(=O)O` (stereo not given), the result in assay [6] and in assay [7] was inactive.
